STK33 inh: STK33 kinase inhibitors, primary screen, biochemical, luminescence, ADP-Glo, MBP substrate; Serine/threonine-protein kinase 33 (Homo sapiens), Q9BYT3; inhibition, % at 12.5 µM; 0.44% of 27,000 active; AID 2322, 2010; in the data active = inhibition above about 20%
Target sequence (Q9BYT3 whole entry, looked up): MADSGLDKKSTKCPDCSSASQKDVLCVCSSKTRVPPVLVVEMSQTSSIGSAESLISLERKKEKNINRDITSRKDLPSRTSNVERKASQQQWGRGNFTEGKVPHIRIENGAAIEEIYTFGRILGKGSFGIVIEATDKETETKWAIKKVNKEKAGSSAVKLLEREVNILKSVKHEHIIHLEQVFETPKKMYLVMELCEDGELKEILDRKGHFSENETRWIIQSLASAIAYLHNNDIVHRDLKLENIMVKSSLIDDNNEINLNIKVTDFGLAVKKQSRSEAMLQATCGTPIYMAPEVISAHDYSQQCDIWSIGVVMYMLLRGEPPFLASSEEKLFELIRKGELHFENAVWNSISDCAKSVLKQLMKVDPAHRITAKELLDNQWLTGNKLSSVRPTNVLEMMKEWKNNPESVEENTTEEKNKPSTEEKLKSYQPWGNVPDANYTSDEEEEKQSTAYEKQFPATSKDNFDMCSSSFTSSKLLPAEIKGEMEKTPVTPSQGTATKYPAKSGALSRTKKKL
PD-1 reversal: activators reversing PD-1 mediated T-cell inhibition, primary screen, luminescence, primary human CD4 T cells, PD-L1 beads; CellTiter-Glo 96 h; activation, % (test concentration not listed); 29,000 tested, under 10 active; AID 2316, 2010; call rule not given here;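 also: 0% = median vehicle wells and 100% = positive control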
NOMO-1 viab: NOMO-1 AML cell viability reduction, primary screen, STK33 inhibitor project, CellTiter-Glo luminescence | inhibition, % (no concentration beside the values) | 7.5% of 37,000 active | AID 2330, 2010 | NOMO-1 AML viability, 72 h; in the data active = inhibition above about 80%
* = called active by the depositor; u = inconclusive; x = not tested or not shown. This excerpt belongs to a sample that is enriched for hits.

SMILES | STK33 inh | PD-1 reversal | NOMO-1 viab
CCC1(CC)C(=O)N(CC(=O)OC)C(=O)N(C)C1=S | x | 0 | 24
C[C@H](CO)N1C[C@H](C)[C@@H](CN(C)Cc2ccc3c(c2)OCO3)Oc2ccc(NC(=O)CCCCCC(=O)Nc3ccccc3N)cc2C1=O | x | 1 | -19
Cc1ccc(S(=O)(=O)Nc2ccc3c(c2)C(=O)N([C@H](C)CO)C[C@H](C)[C@H](CN(C)S(=O)(=O)c2ccc(Cl)cc2)OCCCC[C@@H](C)O3)cc1 | 3 | -10 | 111*
NC(=Nc1ccccc1)NC(=O)c1nc(Cl)c(N)nc1N | 9 | x | 119*
Cc1ccc(Cl)cc1N(CC(=O)Nc1ccc(I)cc1)S(C)(=O)=O | -1 | -2 | 66
O=C(Nc1sc2c(c1C(=O)Nc1ccccc1)CCCC2)c1ccccc1 | x | -1 | 32
COc1ccc(CN(C)C[C@H]2Oc3ccc(NC(=O)CCCCCC(=O)Nc4ccccc4N)cc3CC(=O)N([C@@H](C)CO)C[C@H]2C)cc1 | x | 1 | 75
Cc1c(C(=O)Nc2sc3c(c2C(=O)NCc2ccco2)CCCC3)oc2ccccc12 | -4 | -5 | 106*
C[C@@H]1CN([C@@H](C)CO)C(=O)c2cccc(NC(=O)Nc3ccc(F)cc3)c2O[C@@H]1CN(C)Cc1ccc(C(F)(F)F)cc1 | x | -3 | 88*
CC(C)(C)C1CCc2c(sc(NC(=O)CN3CCOCC3)c2C#N)C1 (stereo unspecified) | -2 | 0 | 2
O=C(CS(=O)c1ccc(C(F)(F)F)cc1[N+](=O)[O-])Oc1ccc(C2CCCCC2)cc1 (stereo unspecified) | -6 | -16 | 121*
COc1ccc(OC)c(NC(=O)CSc2nnc(C)s2)c1 | 0 | 2 | -2
CCOc1ccc(NC(=O)Cn2cnc3scc(-c4ccc(C)cc4)c3c2=O)cc1 | 4 | x | 5
Cc1noc(C)c1S(=O)(=O)Nc1ccc2c(c1)C(=O)N([C@H](C)CO)C[C@H](C)[C@@H](CN(C)Cc1ccc(C(=O)O)cc1)OCCCC[C@@H](C)O2 | 0 | 2 | -21
C[C@@H]1CN([C@@H](C)CO)C(=O)Cc2cc(NS(=O)(=O)c3cccs3)ccc2O[C@@H]1CN(C)Cc1ccc(C(=O)Nc2ccccc2N)cc1 | x | 0 | 90*
COC(=O)C1=C(C)Nc2ncnn2C1c1cccc(OC)c1OCc1ccccc1 (stereo unspecified) | -3 | x | 8
COc1ccc(NC(=O)C(=O)NCc2cccnc2)cc1OC | -3 | -1 | 5
COc1ccc(-n2c(SCC(=O)c3ccc(Cl)cc3)nnc2-c2ccccc2)cc1 | 2 | x | 0
C[C@H](CO)N1C[C@H](C)[C@@H](CN(C)Cc2ccc(Cl)c(Cl)c2)Oc2ccc(NC(=O)Nc3ccccc3)cc2C1=O | -1 | 1 | u
CCc1c(O)cc(O)c2c1O[C@H](C)CC2=O | 0 | -1 | -5
COc1ccc(OC)c(S(=O)(=O)N(C)CC(=O)Nc2ccc(F)cc2)c1 | 3 | 2 | -3
CCOC(=O)c1c(O)c(O)c(C(=O)OCC)n1-c1ccc(OC)cc1 | x | 0 | 26
COc1c(O)cc2c(c1O)C(=O)CC(c1ccccc1)O2 (stereo unspecified) | -2 | -3 | 13
C[C@@H]1CN([C@@H](C)CO)C(=O)c2cccc(NC(=O)Nc3cccc4ccccc34)c2O[C@H]1CN(C)C(=O)Nc1ccccc1 | x | -2 | 25
Cc1cc(-c2ccccn2)n[nH]c1=O | x | 0 | 14
SMILES | STK33 inh | PD-1 reversal | NOMO-1 viab
S=c1nc(C23CC4CC(CC(C4)C2)C3)[nH][nH]1 | 0 | 3 | -1
CCCc1c(C(=O)OCC)c(C(=O)OCC)c2c(-c3ccccc3)nc(N3CCOCC3)nn12 | x | -1 | u
Cc1ccccc1NC(=O)CCC(=O)OC1CCC(C(C)(C)C)CC1 (stereo unspecified) | x | 0 | 93*
C[C@@H]1CN([C@@H](C)CO)C(=O)c2cc(NC(=O)C3CCCCC3)ccc2O[C@H]1CN(C)Cc1ccc(Oc2ccccc2)cc1 | 1 | -1 | 100*
CCC(Sc1nnc(-c2ccc(NC(C)=O)cc2)n1C)C(=O)Nc1ccc(Cl)cc1 (stereo unspecified) | -1 | -2 | 16
CCOC(=O)c1ccccc1NC(=O)c1cc(Cl)ccc1NC(=O)c1ccc(OC)cc1 | 4 | -1 | 11
CC(C)NC(=O)Nc1ccc2c(c1)CC(=O)N([C@@H](C)CO)C[C@H](C)[C@@H](CN(C)Cc1ccc(-c3ccccc3)cc1)O2 | -4 | -2 | 18
Cc1ccccc1-c1cc(C(=O)NCCCn2ccnc2)c2cc(Cl)ccc2n1 | 0 | x | -20
CCOC(=O)c1c(NC(=O)CSc2ncccn2)sc2c1CCCC2 | -1 | -3 | 29
C[C@H](CO)N1C[C@H](C)[C@H](CN(C)Cc2ccc(Oc3ccccc3)cc2)Oc2ccc(NC(=O)Nc3ccc(C(F)(F)F)cc3)cc2C1=O | 2 | -12 | 114*
COC1CC(O[C@H]2CC[C@]3(C)C4CC[C@@]5(C)C(=O)[C@]4(CC[C@@H]3C2)CC[C@@H]5C2=CC(=O)OC2)OC(C)C1OC1OC(COC2OC(CO)C(O)C(O)C2O)C(O)C(O)C1O (stereo partly specified) | 1 | 1 | 111*

High-throughput results from PubChem.
